This passage reports outcome results from PubChem BioAssay AID588651 (The Scripps Research Institute Molecular Screening Center, 2011).

Calls of active or inactive are those of the source. Cut-off read from the data, not from the text of the source: active = inhibition above about 65%; inactive = the rest.

The experiment concerns Antitargets. Briefly: Fam108b inhibition by ABPP, late-stage follow-up, biochemical, gel-based ABPP, recombinant soluble Fam108b, HTS hits, complex proteome (AID 588651).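 Note: Fam108b spiked into mouse brain membrane proteome; tested at 20 µM.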 The note with it: FP-rhodamine labeling in proteome.
Regarding `Nc1cc(C(=O)O)c(N)c2c1C(=O)c1ccccc1C2=O`, the outcome was inactive.

Consider `COc1ccc(-c2csc3nc(-c4ccccc4OC)oc(=O)c23)cc1`, for which the result was inactive.

As to `Nc1ccc2nc(-c3cccc(-c4nc5ccc(N)cc5[nH]4)c3)[nH]c2c1`, the result was inactive.

Regarding `CN(c1ccccc1)S(=O)(=O)c1ccc(NC(=O)c2ccc(-c3ccccc3)cc2)cc1`, the outcome was inactive.

Take `Oc1ccc(C2Nc3cccc4cccc(c34)N2)c(O)c1`: the result was inactive.

Turning to `O=c1oc(-c2ccccc2F)nc2scc(-c3ccccc3)c12`, the outcome was inactive.

Regarding `O=C(Nc1ccc(-c2csc(Nc3cccc(C(F)(F)F)c3)n2)cc1)c1cccc(C(F)(F)F)c1`, the outcome was inactive.

For `COc1cccc2c1C(=O)c1c(O)c3c(c(O)c1C2=O)C[C@@](O)(C(=O)CO)C[C@@H]3O[C@H]1C[C@H](N)[C@H](O)[C@H](C)O1`, the result was inactive.

For the compound `Oc1ccccc1-c1nc2c3ccccc3c3ccccc3c2[nH]1`, the outcome was inactive.

On to `Brc1csc(C=NNc2nc3ccccc3s2)c1`, for which the result was inactive.

In the case of `Oc1nc(Nc2cccc(Cl)c2)sc1/C=C1\C=Nc2ccccc21`, the result was active.

As to `CCn1nc([N+](=O)[O-])c(C(C#N)c2nc3cc(C(F)(F)F)ccc3s2)c(Cl)c1=O` (centres undefined), the outcome was inactive.

For the compound `CCc1ccc(S(=O)(=O)N=C2C=C(Sc3ncn[nH]3)C(=O)c3ccccc32)cc1`, the result was inactive.

As for `COc1ccc2ccccc2c1C(O)c1nccn1C` (centres undefined), the result was inactive.

Turning to `Cc1nc2scc(-c3ccc(Cl)cc3)c2c(=O)o1`, the result was inactive.

With `CCc1ccc(S(=O)(=O)/N=C2\C=C(Nc3cccc(C(=O)O)c3)C(=O)c3ccccc32)cc1`, the outcome was inactive.

For the compound `COc1ccc(S(=O)(=O)/N=C2\C=C(Nc3ccc(O)cc3)C(=O)c3ccccc32)cc1`, the result was inactive.

As to `COc1ccc(C=NNC(=O)c2ccc(O)cc2)cc1CN1CCCc2ccccc21`, the outcome was inactive.

On to `O=C(O)c1ccc(S(=O)(=O)/N=C2\C=C(Nc3ccccc3F)C(=O)c3ccccc32)cc1`, for which the outcome was inactive.

In the case of `CC1(C)CC(=O)C2=C(C1)c1c(ccc3ccccc13)NC2c1cc([N+](=O)[O-])cc([N+](=O)[O-])c1O` (centres undefined), the result was inactive.

In the case of `O=C1NC(=S)/C(=C\c2ccc(-c3ccccc3Cl)o2)S1`, the result was inactive.

For the compound `Cc1ccccc1NC1=C/C(=N\S(=O)(=O)c2cccs2)c2ccccc2C1=O`, the outcome was inactive.

With `O=C(NCC1CC1)c1ccc(Nc2nc3ccc(Br)cc3[nH]2)cc1`, the result was inactive.

As to `Cc1cc(C(C#N)c2ccc(Cl)cc2)c(Cl)cc1NC(=O)c1cc(I)cc(I)c1O` (centres undefined), the result was inactive.

Consider `Cc1ccnc(N=Cc2nc(-c3ccccc3Br)oc2O)c1`, for which the result was inactive.

As for `CC1CCCCN1S(=O)(=O)c1ccc(C(=O)Nc2ccccc2-c2nc3ccccc3[nH]2)cc1` (centres undefined), the result was inactive.

With `O=C1C(Cl)=C(Nc2ccc3cn[nH]c3c2)C(=O)c2ccccc21`, the result was inactive.

On to `Cc1ccc(S(=O)(=O)N=C2C=C(Sc3ncn[nH]3)C(=O)c3ccccc32)cc1`, for which the result was inactive.

On to `Brc1ccc(-c2csc(Nc3nc(-c4ccc(Br)cc4)cs3)n2)cc1`, for which the outcome was inactive.

For `COc1cccc(-n2c(SCc3cc(=O)oc4cc(O)c(O)cc34)nc3ccccc3c2=O)c1`, the outcome was inactive.

As for `O=C(Nc1ccc(-c2csc(Nc3ccccc3)n2)cc1)c1cc([N+](=O)[O-])cc(C(F)(F)F)c1`, the result was inactive.

Turning to `CCN(CC)S(=O)(=O)c1cc(NC(=O)COC(=O)c2sc3ccccc3c2Cl)ccc1C`, the result was inactive.

Regarding `Oc1c(Cl)cc(Cl)c(Cl)c1Cc1c(O)c(Cl)cc(Cl)c1Cl`, the outcome was inactive.

With `Clc1ccccc1C(c1ccccc1)(c1ccccc1)n1ccnc1`, the result was inactive.
